AmpC detergent – inhibitors of E. coli AmpC beta-lactamase with detergent; AmpC hydrolysis of nitrocefin, absorbance 480 nm, 0.01% Triton; Potency, µM (titrated, usually from 114 µM), for the others: at the top dose activity change, negative = inhibition, actives largely listed as inhibitors; 370,000 tested, 0.041% active;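 also: 0% = no-compound wells and -100% = no-enzyme wells; nearly all actives have a fitted effect of over 25% in size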
Target sequence (P00811 whole entry, looked up): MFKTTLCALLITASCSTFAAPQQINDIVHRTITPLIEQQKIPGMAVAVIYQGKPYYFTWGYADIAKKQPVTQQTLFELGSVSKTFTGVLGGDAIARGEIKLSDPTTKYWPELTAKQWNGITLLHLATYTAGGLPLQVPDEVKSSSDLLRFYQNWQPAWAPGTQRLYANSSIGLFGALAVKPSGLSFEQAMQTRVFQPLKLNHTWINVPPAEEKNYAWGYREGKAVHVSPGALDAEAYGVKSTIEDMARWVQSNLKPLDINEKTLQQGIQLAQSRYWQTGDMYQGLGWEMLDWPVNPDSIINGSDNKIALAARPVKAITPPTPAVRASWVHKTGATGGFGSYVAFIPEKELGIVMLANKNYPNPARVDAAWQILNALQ
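20 mM phosphate pH 7.0 + 0.01% (detergent screen) or 0.0001% Triton X-100; 5.3 nM AmpC reagent; cpd preinc 15 min RT; nitrocefin (800 uM stock) to start; A480 q20 s × 4 min; Activity was normalised to no-enzyme and no-compound control wells.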
AMA1-RON2 inh – AMA1-RON2 (P. falciparum) interaction inhibition; AlphaScreen AMA1-biotinylated RON2 peptide binding; Potency, µM (top dose mostly 58.2 µM), without a hit: at the highest dose activity change, negative = inhibition, hits mostly inhibitors; 360,000 tested, 0.2% active; AID 720542;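 also: 0% = vehicle wells and -100% = peptide control; nearly all actives have a fitted effect of over 45% in size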
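AMA1 (3D7) with his tag at 25 nM final met compounds first, then biotinylated RON2 peptide at 25 nM; detection used donor plus acceptor beads, 10 µg/mL apiece, read by AlphaScreen after 30 min at room temperature.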
Pf growth 48h – P. falciparum growth inhibition at 48 hours (one generation). P. falciparum luciferase growth in erythrocytes, 48 h. Potency, µM (highest dose often 28.7 µM), for inactives: at the top dose activity change, negative = inhibition, most hits filed as inhibitors. 310,000 tested, 5.9% active. AID 504832
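Firefly luciferase activity from engineered P. falciparum reports growth; inhibitors lower the luminescent signal. Cultures contained 2% hematocrit erythrocytes at 0.1% final parasitemia.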
HCV inhibitor – inhibitors of hepatitis C virus infection; Huh7.5.1 HCVcc-Cre infection, luciferase reporter, 44 h; Potency, µM (highest dose often 41.8 µM), for the others: at the top dose activity change, negative = inhibition, usual class: inhibitors; 340,000 tested, 3.4% active
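After 44 h co-culture of compound, cells and HCVcc-Cre (~0.5 moi), substrate is added for 15 min at room temperature and luciferase measured over 15 sec. Cells were seeded at 1,000/well and pre-cultured 4 h.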
AmpC no deterg – inhibitors of E. coli AmpC beta-lactamase without detergent | AmpC nitrocefin hydrolysis, absorbance 480 nm, 0.0001% Triton | P00811 | AID 485341 | Potency, µM (doses to about 57.1 µM), for the others: at the top dose activity change, negative = inhibition, actives largely listed as inhibitors | 330,000 tested, 0.52% active;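 also: plate controls were no compound for no effect and no enzyme for full effect; nearly all actives have a fitted effect of over 20% in size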
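AmpC (5.3 nM in the dispensed reagent) in 20 mM phosphate pH 7.0 with 0.01% (detergent screen) or 0.0001% Triton X-100 was preincubated with compounds for 15 min at room temperature. Nitrocefin was then added from an 800 uM solution, and hydrolysis was followed at 480 nm.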
Pf growth 96h – inhibits malaria parasite growth, 96 h | AID 504834 | P. falciparum luciferase reporter growth, 96 h | Potency, µM (top dose mostly 28.7 µM), without a hit: at the highest dose activity change, negative = inhibition, hits mostly inhibitors | 320,000 tested, 6.9% active
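Two parasite generations (96 h, 37 C, 5% CO2) of compound exposure in infected erythrocytes (0.05% parasitemia, 2% hematocrit). Luciferase-reporter P. falciparum; decreased luminescence indicates inhibited growth, aimed at apicoplast-acting delayed death.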
* marks the source's active call; other numbers are inactive results; ? = inconclusive; / = no result given; [ ] = another dose, or the depositor's remark. Only some compounds are listed: those with a hit (about 11% of all), similar ones and a draw of the others. Calls follow the shape of the dose curve; as a rule, active = well fitted curve in the direction sought with a large enough effect; inconclusive = small, poorly fitted or top-dose-only effect, or another doubt; inactive = no such curve, though single readings can be large; an effect the other way counts as inactive or inconclusive. Unless noted, % is scaled to controls: 0 for no effect and ±100 for the full control effect; potency is read from the fitted curve at half-maximal effect.

SMILES	AmpC detergent	AMA1-RON2 inh	Pf growth 48h	HCV inhibitor	AmpC no deterg	Pf growth 96h
CC(=O)c1ccc(NC(=O)c2cn(-c3ccccc3)nc2-c2ccncc2)cc1	-2%	3%	-3%	1%	-28%	191%
O=C(Nc1ccc2ccccc2c1)C(c1ccccc1)C1CCCC1 (centres undefined)	10%	-3%	8.3µM*	?	-41%	2.1µM*
COC(=O)C1=C(c2ccc(Cl)c(C(F)(F)F)c2)C[C@@H]2CC[C@H]1N2C(=O)N1CCC(O)(c2ccc(Cl)cc2)CC1	/	-4%	/	10µM*	80%	/
CCCCn1nc2cc(C(=O)NCc3ccc(C(F)(F)F)cc3C(F)(F)F)ccc2c1OCC	2%	6%	78%	?	-28%	128%
Cc1ccc2c(Cl)cc(Cl)c(OCC(=O)Nc3cc(S(=O)(=O)N(C)C)ccc3C)c2n1	-3%	26%	?	2.5µM*	94%	12µM*
Cc1ccc(S(=O)(=O)N2c3cc(C)ccc3OCC2C(C)(C)C)cc1 (centres undefined)	-5%	11%	13µM*	?	-29%	?
CCCCNc1c(-c2cccc(-c3ccc(OC)cc3)c2)nc2cc(C)ccn12	/	0%	/	11µM*	1%	/
COc1ccccc1N1CCN(C(=O)c2cc(CC(C)C)on2)CC1	22%	/	/	/	/	/
COc1ccc(C2(C(=O)Nc3ccc(S(=O)(=O)Nc4nc(C)cc(C)n4)cc3)CCCC2)cc1OC	14%	-2%	-16%	17%	236%	146%
COc1ccccc1Nc1nnc(SCc2cc(=O)n3ccsc3n2)s1	1%	-10%	?	?	9%	4.7µM*
CCCC(=O)NC(C)c1nc2ccccc2n1Cc1ccccc1 (centres undefined)	21%	/	/	/	/	/
CC(C)(Oc1ccc(Cl)cc1)C(=O)N1CCN(c2ccccn2)CC1	?	-6%	15µM*	-24%	127%	/
O=C(Cn1c(=O)n(CC2CCCO2)c(=O)c2ccccc21)Nc1ccc(F)cc1F (centres undefined)	16%	/	/	/	/	/
CCN(CC)CCCNC(=O)C(=O)Nc1ccc2nc3n(c(=O)c2c1)CCCCC3	15%	/	/	/	/	/
CCCCc1cc(=O)oc2cc(C)c3c(C)coc3c12	18%	/	/	/	/	/
O=C(NCCc1ccccc1C(F)(F)F)C1CCC(=O)N(CCCN2CCCC2=O)C1 (centres undefined)	1%	-1%	-18%	19%	-3%	9.3µM*
C[C@H](NC(=O)c1nc[nH]c1C(=O)NCCCCCNC(=O)OC(C)(C)C)C(=O)OC(C)(C)C	-2%	66%	?	11µM*	120%	?
Cc1c(OC(C)C(=O)NCC(O)c2ccccc2)ccc2c3c(c(=O)oc12)CCC3 (centres undefined)	-11%	12%	13µM*	?	113%	10µM*
COc1ccccc1NC(=O)N1CCc2[nH]c3ccc(F)cc3c2C1	1%	-4%	-23%	10µM*	37%	?
Cc1ccc(Oc2ncccc2NC(=O)CC2(CC(=O)O)CCCC2)c2c1CCC2	-2%	-9%	?	12%	-16%	-1%
COc1cc(-c2cc(OC)c3c(C)oc(C)c3c(=O)c2)ccc1OC(=O)c1cccc(C)c1	19%	/	/	/	/	/
O=C(Nc1cccc2ncccc12)c1ccc(Br)c([N+](=O)[O-])c1	-14%	4%	0%	13µM*	-31%	23%
CC(C)(C)OC(=O)COc1cc(OCC(=O)OC(C)(C)C)c2c(=O)cc(-c3ccccc3)oc2c1	9%	-30%	?	10µM*	172%	?
O=C(C1=C[C@H](c2ccc(C(F)(F)F)cc2)C[C@H](OCc2ccc(CO)cc2)O1)N1CCCCCCC1	3%	7%	?	1%[8.37 µM]	72%	9.3µM*
Nc1nc(Nc2ccccc2)nc(NCc2ccco2)c1[N+](=O)[O-]	-4%	?	?	?	-22%	?
COC(=O)C1=C(c2ccc(Cl)c(C(F)(F)F)c2)C[C@@H]2CC[C@H]1N2C(=O)N1CCOCC1	-5%	0%	?	?	208%	?

Assay outcomes deposited in PubChem BioAssay by National Center for Advancing Translational Sciences (NCATS).
